Paper PMC7862700, “An all-to-all approach to the identification of sequence-specific readers for epigenetic DNA modifications on cytosine”

Key:
Experiment in all cases: DAPPL (digital affinity profiling via proximity ligation, sequencing); 10 mM Tris-HCl pH 7.5, 50 mM NaCl, 1 mM DTT, 4% glycerol, room temperature, 30 min; GST-TFs on glutathione beads, 16-mer random dsDNA library, 0.1% formaldehyde crosslink after washing; high values mean tight binding
Settings in all cases: protein: recombinant; tags: N-terminal GST; dsDNA, one strand shown
FLI1 = biological target: T1, FLI1 (Homo sapiens, UniProt Q01543 1-452)
T1 sequence: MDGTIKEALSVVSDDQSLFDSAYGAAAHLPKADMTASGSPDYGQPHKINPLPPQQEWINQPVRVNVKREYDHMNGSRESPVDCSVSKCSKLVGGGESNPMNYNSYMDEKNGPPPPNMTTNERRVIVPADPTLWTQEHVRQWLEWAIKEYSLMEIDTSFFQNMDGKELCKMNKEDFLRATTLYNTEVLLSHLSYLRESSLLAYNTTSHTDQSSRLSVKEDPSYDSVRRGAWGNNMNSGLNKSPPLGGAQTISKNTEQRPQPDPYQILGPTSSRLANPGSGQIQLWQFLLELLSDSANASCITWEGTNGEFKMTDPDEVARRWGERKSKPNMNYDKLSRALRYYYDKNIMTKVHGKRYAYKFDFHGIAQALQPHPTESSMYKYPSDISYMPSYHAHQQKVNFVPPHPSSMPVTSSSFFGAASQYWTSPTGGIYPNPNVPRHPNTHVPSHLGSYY
How it was run: (§1)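 A tag-only sample was pooled with DNA-barcoded human transcription factors that had been expressed in yeast as GST fusions and captured on glutathione beads. The pools were incubated for 30 min at room temperature with 200 nmole of a random double-stranded 16-mer DNA library in Tris/NaCl/DTT/glycerol buffer, then washed, crosslinked with 0.1% formaldehyde, proximity-ligated (BsaI/T4 ligase, 1 h, 37 °C), PCR-amplified and sequenced on an Illumina NextSeq500. Binding signal is each hexamer's read frequency for a factor divided by its frequency for the tag-only sample.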

ELK1 = biological target: T2, ELK1 (Homo sapiens, UniProt P19419 1-428)
T2 sequence: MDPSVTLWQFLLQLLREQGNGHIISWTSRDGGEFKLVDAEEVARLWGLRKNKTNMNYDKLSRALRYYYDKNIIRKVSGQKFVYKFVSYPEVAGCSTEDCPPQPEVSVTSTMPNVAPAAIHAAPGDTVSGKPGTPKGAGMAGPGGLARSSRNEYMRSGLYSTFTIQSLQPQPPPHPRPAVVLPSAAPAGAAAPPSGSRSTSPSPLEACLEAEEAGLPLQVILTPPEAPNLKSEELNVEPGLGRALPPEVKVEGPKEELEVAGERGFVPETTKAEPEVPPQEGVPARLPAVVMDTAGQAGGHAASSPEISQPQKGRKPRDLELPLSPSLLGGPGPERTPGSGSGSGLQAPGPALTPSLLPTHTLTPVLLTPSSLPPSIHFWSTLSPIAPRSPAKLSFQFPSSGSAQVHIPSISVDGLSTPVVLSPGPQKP
How it was run: as §1

GABPA = biological target: T3, GABPA (Homo sapiens, UniProt Q06546 1-454)
T3 sequence: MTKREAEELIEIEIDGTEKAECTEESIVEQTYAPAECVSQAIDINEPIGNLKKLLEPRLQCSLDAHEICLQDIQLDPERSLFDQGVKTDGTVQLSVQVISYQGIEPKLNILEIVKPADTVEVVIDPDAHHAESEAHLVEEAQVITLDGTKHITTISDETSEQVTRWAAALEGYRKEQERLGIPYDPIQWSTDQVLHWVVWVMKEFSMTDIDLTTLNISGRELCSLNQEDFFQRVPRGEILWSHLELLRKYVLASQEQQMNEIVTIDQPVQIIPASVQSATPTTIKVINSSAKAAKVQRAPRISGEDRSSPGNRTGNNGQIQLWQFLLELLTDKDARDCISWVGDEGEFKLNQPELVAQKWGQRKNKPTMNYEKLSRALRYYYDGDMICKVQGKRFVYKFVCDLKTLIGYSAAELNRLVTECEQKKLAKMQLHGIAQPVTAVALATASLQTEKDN
How it was run: as §1

ERG = biological target: T4, ERG (Homo sapiens, UniProt P11308 1-479)
T4 sequence: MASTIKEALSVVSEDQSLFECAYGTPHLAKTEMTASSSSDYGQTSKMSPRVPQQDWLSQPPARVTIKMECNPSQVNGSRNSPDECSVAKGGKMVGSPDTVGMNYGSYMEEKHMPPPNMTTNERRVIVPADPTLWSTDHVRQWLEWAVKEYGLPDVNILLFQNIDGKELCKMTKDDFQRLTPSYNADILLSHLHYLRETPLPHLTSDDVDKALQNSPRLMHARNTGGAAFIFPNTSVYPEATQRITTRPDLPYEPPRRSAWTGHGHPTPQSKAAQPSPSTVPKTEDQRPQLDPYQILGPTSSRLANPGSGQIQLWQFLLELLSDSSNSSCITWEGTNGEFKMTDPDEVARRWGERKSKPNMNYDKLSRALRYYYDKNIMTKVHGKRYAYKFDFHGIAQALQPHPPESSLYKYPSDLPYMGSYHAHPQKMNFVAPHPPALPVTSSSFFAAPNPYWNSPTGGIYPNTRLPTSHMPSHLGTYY
How it was run: as §1

ELF1 = ELF1 (Homo sapiens, UniProt P32519 1-619)
Sequence of ELF1 (P32519 whole entry): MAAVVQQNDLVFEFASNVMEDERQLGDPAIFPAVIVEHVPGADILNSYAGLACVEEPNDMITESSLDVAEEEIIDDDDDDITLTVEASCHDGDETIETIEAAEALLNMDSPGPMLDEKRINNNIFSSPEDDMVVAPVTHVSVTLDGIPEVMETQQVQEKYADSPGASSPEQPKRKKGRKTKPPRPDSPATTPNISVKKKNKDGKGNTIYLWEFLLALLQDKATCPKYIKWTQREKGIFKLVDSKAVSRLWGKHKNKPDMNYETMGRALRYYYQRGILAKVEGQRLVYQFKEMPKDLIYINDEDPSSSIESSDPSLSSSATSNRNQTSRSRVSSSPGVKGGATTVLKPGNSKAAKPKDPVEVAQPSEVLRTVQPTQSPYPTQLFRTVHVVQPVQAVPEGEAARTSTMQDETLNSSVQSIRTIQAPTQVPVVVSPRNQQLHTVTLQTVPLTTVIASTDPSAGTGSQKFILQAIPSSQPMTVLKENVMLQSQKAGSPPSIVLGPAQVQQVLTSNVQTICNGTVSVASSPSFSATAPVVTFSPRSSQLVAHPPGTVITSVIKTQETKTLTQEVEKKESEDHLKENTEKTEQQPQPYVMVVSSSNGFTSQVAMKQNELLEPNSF
How it was run: as §1

EHF = biological target: T5, EHF (Homo sapiens, UniProt Q9NZC4 1-300)
T5 sequence: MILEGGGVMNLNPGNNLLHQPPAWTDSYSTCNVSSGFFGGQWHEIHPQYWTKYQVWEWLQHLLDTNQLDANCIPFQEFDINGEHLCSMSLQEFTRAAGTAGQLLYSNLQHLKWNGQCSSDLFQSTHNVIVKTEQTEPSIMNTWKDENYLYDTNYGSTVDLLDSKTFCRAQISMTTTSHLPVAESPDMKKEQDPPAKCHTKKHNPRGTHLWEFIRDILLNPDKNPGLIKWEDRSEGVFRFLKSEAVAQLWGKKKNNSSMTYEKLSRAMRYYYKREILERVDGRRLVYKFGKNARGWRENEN
How it was run: as §1

SPI1 = SPI1 (Homo sapiens, UniProt P17947 1-270)
How it was run: as §1

SPIB = SPIB (Homo sapiens, UniProt Q01892 1-262)
Sequence of SPIB (Q01892 whole entry): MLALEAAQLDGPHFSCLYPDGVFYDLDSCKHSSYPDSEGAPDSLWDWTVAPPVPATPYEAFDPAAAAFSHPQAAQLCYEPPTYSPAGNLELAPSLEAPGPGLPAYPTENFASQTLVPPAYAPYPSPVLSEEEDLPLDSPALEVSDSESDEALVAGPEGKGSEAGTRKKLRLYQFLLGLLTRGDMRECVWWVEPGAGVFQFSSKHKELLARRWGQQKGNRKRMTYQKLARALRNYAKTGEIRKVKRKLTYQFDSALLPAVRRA
How it was run: as §1

ELK3 = biological target: T6, ELK3 (Homo sapiens, UniProt P41970 1-407)
T6 sequence: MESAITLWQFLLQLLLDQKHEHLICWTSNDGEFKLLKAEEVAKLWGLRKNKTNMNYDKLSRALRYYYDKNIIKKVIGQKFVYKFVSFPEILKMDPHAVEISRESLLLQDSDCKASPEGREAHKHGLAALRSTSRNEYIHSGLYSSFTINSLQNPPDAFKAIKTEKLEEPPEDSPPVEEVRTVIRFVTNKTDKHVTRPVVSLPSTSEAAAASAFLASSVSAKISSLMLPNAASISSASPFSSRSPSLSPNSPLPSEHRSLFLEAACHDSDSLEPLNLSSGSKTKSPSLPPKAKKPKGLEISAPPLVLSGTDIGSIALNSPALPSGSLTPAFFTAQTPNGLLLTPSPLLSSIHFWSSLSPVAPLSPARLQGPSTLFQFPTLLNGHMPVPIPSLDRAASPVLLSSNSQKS
How it was run: as §1

Sequence	binding signal (FLI1)	binding signal (ELK1)	binding signal (GABPA)	binding signal (ERG)	binding signal (ELF1)	binding signal (EHF)	binding signal (SPI1)	binding signal (SPIB)	binding signal (ELK3)
TTATTA	1.17 fold enrichment (6-mer frequency, TF over GST control)	1.05 fold enrichment (6-mer frequency, TF over GST control)	1.04 fold enrichment (6-mer frequency, TF over GST control)	1.1 fold enrichment (6-mer frequency, TF over GST control)	1.1 fold enrichment (6-mer frequency, TF over GST control)	1.14 fold enrichment (6-mer frequency, TF over GST control)	1.1 fold enrichment (6-mer frequency, TF over GST control)	1.04 fold enrichment (6-mer frequency, TF over GST control)	1.2 fold enrichment (6-mer frequency, TF over GST control)
CCCTCT	1.31 fold enrichment (6-mer frequency, TF over GST control)	1.43 fold enrichment (6-mer frequency, TF over GST control)	1.37 fold enrichment (6-mer frequency, TF over GST control)	1.25 fold enrichment (6-mer frequency, TF over GST control)	1.28 fold enrichment (6-mer frequency, TF over GST control)	1.3 fold enrichment (6-mer frequency, TF over GST control)	1.28 fold enrichment (6-mer frequency, TF over GST control)	1.56 fold enrichment (6-mer frequency, TF over GST control)	1.51 fold enrichment (6-mer frequency, TF over GST control)
CCCATC	1.19 fold enrichment (6-mer frequency, TF over GST control)	1.18 fold enrichment (6-mer frequency, TF over GST control)	1.17 fold enrichment (6-mer frequency, TF over GST control)	1.11 fold enrichment (6-mer frequency, TF over GST control)	1.12 fold enrichment (6-mer frequency, TF over GST control)	1.17 fold enrichment (6-mer frequency, TF over GST control)	1.11 fold enrichment (6-mer frequency, TF over GST control)	1.18 fold enrichment (6-mer frequency, TF over GST control)	1.21 fold enrichment (6-mer frequency, TF over GST control)
TTTGGT	1.48 fold enrichment (6-mer frequency, TF over GST control)	1.29 fold enrichment (6-mer frequency, TF over GST control)	1.42 fold enrichment (6-mer frequency, TF over GST control)	1.31 fold enrichment (6-mer frequency, TF over GST control)	1.32 fold enrichment (6-mer frequency, TF over GST control)	1.36 fold enrichment (6-mer frequency, TF over GST control)	1.27 fold enrichment (6-mer frequency, TF over GST control)	1.3 fold enrichment (6-mer frequency, TF over GST control)	1.37 fold enrichment (6-mer frequency, TF over GST control)
GTCCTT	1.16 fold enrichment (6-mer frequency, TF over GST control)	1.2 fold enrichment (6-mer frequency, TF over GST control)	1.28 fold enrichment (6-mer frequency, TF over GST control)	1.22 fold enrichment (6-mer frequency, TF over GST control)	1.26 fold enrichment (6-mer frequency, TF over GST control)	1.28 fold enrichment (6-mer frequency, TF over GST control)	1.29 fold enrichment (6-mer frequency, TF over GST control)	1.34 fold enrichment (6-mer frequency, TF over GST control)	1.25 fold enrichment (6-mer frequency, TF over GST control)
CGACAC	1.18 fold enrichment (6-mer frequency, TF over GST control)	1.14 fold enrichment (6-mer frequency, TF over GST control)	1.16 fold enrichment (6-mer frequency, TF over GST control)	1.23 fold enrichment (6-mer frequency, TF over GST control)	1.24 fold enrichment (6-mer frequency, TF over GST control)	1.19 fold enrichment (6-mer frequency, TF over GST control)	1.2 fold enrichment (6-mer frequency, TF over GST control)	1.25 fold enrichment (6-mer frequency, TF over GST control)	1.14 fold enrichment (6-mer frequency, TF over GST control)
TGTAAA	1.22 fold enrichment (6-mer frequency, TF over GST control)	1.06 fold enrichment (6-mer frequency, TF over GST control)	1.08 fold enrichment (6-mer frequency, TF over GST control)	1.15 fold enrichment (6-mer frequency, TF over GST control)	1.14 fold enrichment (6-mer frequency, TF over GST control)	1.13 fold enrichment (6-mer frequency, TF over GST control)	1.26 fold enrichment (6-mer frequency, TF over GST control)	1.2 fold enrichment (6-mer frequency, TF over GST control)	1.09 fold enrichment (6-mer frequency, TF over GST control)
